Screen size: about 320,000 compounds; about 2,100 (0.66%) were called active. Not shown: some 53% with an inconclusive outcome. The call rests on the fitted dose curve; in most records, active means well fitted inhibition curve with a large enough effect in the signal ratio, with a control signal flat (not every such curve was filed as active); inconclusive means small, poorly fitted or top-dose-only effect, or effect the other way, or a change in a side signal; inactive means flat fitted curve, though single readings scatter; the % refers to the signal ratio. For the sample, actives were picked, then their nearest neighbours and some compounds at random.
Assay: qHTS Assay for Lipid Storage Modulators in Drosophila S3 Cells;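 on cell number change: cells counted by Cell Tracker Red CMTPX staining in the red channel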; on lipid storage change, negative = inhibition: on the % scale 0 is the no-effect control and ±100 the full control effect
Conditions: BODIPY lipid droplet fluorescence, 18-24 h, cells fed with added oleic acid; cell number change: measured here: cell count max response; series mostly up to 46.1 µM; lipid storage change, negative = inhibition: at the top concentration
How it was run: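 Laser-scanning cytometry quantifies lipid droplet accumulation (500–530 nm total intensity; droplet/cell object ratio) in oleic acid-fed (400 uM added) Drosophila S3 cells treated with a concentration series. 20 uM Triacsin C defined 100% inhibition.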
For `COc1cc2ccccc2cc1C(=O)NC(=S)Nc1ccc(C(=O)O)cc1`, the Potency was 18.4 µM (active) and the cell number change was -28.9%.
In the case of `CCCn1c(C)cc(C(=O)COc2ccc(C)nc2[N+](=O)[O-])c1C`, the “lipid storage change, negative = inhibition” value is reported as 5.96% (inactive) and the cell number change is reported as 5.33%.
With `CC(C)(C)NC(=O)CN(C(=O)C(=O)Nc1ccc2c(c1)OCCO2)C(C)(C)C` the “lipid storage change, negative = inhibition” value was -0.996% (inactive) and the cell number change was -1.34%.
For `COc1ccc(C(CC(=O)O)NS(=O)(=O)c2ccc(C)cc2)cc1` (stereo unspecified), the Potency was 2.91 µM (active) and the cell number change was 9.41%.
In the case of `COc1ccc(-n2c(=O)c(CCC(=O)N3CCN(c4ccccc4O)CC3)nc3ccccc32)cc1`, the “lipid storage change, negative = inhibition” value is reported as -27.2% (inactive) and the cell number change is reported as -25.6%.
In the case of `CCOC(=O)N1CCC(N(CCN(C)C)C(=S)Nc2ccccc2OC)CC1`, the “lipid storage change, negative = inhibition” value is reported as 1.39% (inactive) and the cell number change is reported as 7.57%.
For `CN(C)S(=O)(=O)N1CCN(S(=O)(=O)N2CCOCC2)CC1`, the “lipid storage change, negative = inhibition” value was 0.943% (inactive) and the cell number change was 6.09%.
For `COc1ccc(CC(=O)OCC(=O)Nc2ccc3c(c2)OCCO3)cc1OC`, the “lipid storage change, negative = inhibition” value was 3.05% (inactive) and the cell number change was 3.44%.
In the case of `O=C(CN1CCN(c2ccccc2F)CC1)Nc1ccc2c(c1)CCC2`, the “lipid storage change, negative = inhibition” value is reported as 16.4% (inactive) and the cell number change is reported as -8.56%.
In the case of `COCCNC(=O)CSc1nc2ccccc2c(=O)n1CCC(=O)NCCc1ccc(OC)c(OC)c1`, the “lipid storage change, negative = inhibition” value is reported as -6.85% (inactive) and the cell number change is reported as -7%.
In the case of `CCOC(=O)C1CCN(c2cc3c(cc2NC(=O)c2ccccc2)n(C)c(=O)n3C)CC1`, the Potency is reported as 3.66 µM (active).
With `COCCCn1c(=NC(C)=O)c(C#N)cc2c(=O)n3cccc(C)c3nc21` the “lipid storage change, negative = inhibition” value was 10.7% (inactive) and the cell number change was 0.683%.
In the case of `COc1ccccc1N1CCN(C(c2cc3cc(C)ccc3[nH]c2=O)c2nnnn2C2CCCC2)CC1` (stereo unspecified), the “lipid storage change, negative = inhibition” value is reported as 9.5% (inactive) and the cell number change is reported as 10.4%.
For `CC(C)(C)Cc1nnc(NS(=O)(=O)c2ccccc2)s1`, the “lipid storage change, negative = inhibition” value was -13.2% (inactive) and the cell number change was -0.602%.
With `O=[N+]([O-])c1ccc(-c2ccc(/C=N/Nc3nc(NCc4ccccc4)nc(N4CCOCC4)n3)o2)cc1` the Potency was 18.4 µM (active) and the cell number change was 14.1%.
In the case of `Cc1cc(Nc2ccc(Br)cc2)nc(-c2ccccc2O)n1`, the Potency is reported as 1.16 µM (active) and the cell number change is reported as 5.51%.
For `C/C(=N/Nc1ccccc1[N+](=O)[O-])c1ccc([N+](=O)[O-])cc1`, the “lipid storage change, negative = inhibition” value was 7.53% (inactive) and the cell number change was 22.2%.
With `CCOc1ccc(NS(=O)(=O)c2cc(C(=O)N3CC(C)OC(C)C3)ccc2C)cc1` (stereo unspecified) the “lipid storage change, negative = inhibition” value was 17.9% (inactive).
For `COc1cccc(C2/C(=C(/O)c3ccc4c(c3)CC(C)O4)C(=O)C(=O)N2CC2CCCO2)c1` (stereo unspecified), the “outcome” value was “inactive” and the cell number change was 14.4%.
In the case of `COC(=O)[C@@H](NC(=O)NCc1cccc(OC)c1)C(C)C`, the “lipid storage change, negative = inhibition” value is reported as 10.7% (inactive) and the cell number change is reported as -13.3%.
For `Cc1cc(O)c(C(C)C)cc1NC1=NS(=O)(=O)c2ccccc21`, the “lipid storage change, negative = inhibition” value was -22.4% (inactive) and the cell number change was -1.35%.
For `Oc1ccc2ccccc2c1C=Nc1ccc(N2CCOCC2)cc1`, the “outcome” value was “inactive”.
With `COc1ccc(Cl)cc1NC(=O)CN1CCN(Cc2ccccc2)CC1` the “lipid storage change, negative = inhibition” value was -7.01% (inactive) and the cell number change was 1.46%.
For `Cc1cc(Cl)ccc1NC(=S)NCCCN1CCCC1=O`, the “lipid storage change, negative = inhibition” value was 18.7% (inactive) and the cell number change was 7.04%.
In the case of `O=[N+]([O-])c1ccc(/C=N/N=C/c2ccc([N+](=O)[O-])o2)o1`, the “lipid storage change, negative = inhibition” value is reported as 13.8% (inactive) and the cell number change is reported as 21.7%.
In the case of `O=C(O)Cc1sc(Nc2cccc3ccccc23)nc1-c1ccc(F)cc1`, the “lipid storage change, negative = inhibition” value is reported as -9.11% (inactive) and the cell number change is reported as 12.9%.
In the case of `CCN(CC)c1ccc(/C=N/n2c(C)cc(C)cc2=O)cc1`, the “lipid storage change, negative = inhibition” value is reported as 18.4% (inactive) and the cell number change is reported as 0.542%.
With `NC(=O)N/N=C/CCc1ccccc1` the “lipid storage change, negative = inhibition” value was 1.59% (inactive) and the cell number change was 7.84%.
With `COc1ccc(S(=O)(=O)NC2CCCC2)cc1Cl` the “lipid storage change, negative = inhibition” value was -23% (inactive).
In the case of `COc1ccc(NC(=O)Cn2ccc3c(OC)cccc3c2=O)cc1`, the “lipid storage change, negative = inhibition” value is reported as 0.623% (inactive) and the cell number change is reported as 0.407%.
With `Cc1cc(NC(=O)CSc2nc(C(C)(C)C)nc3ccccc23)no1` the “lipid storage change, negative = inhibition” value was -21.1% (inactive) and the cell number change was -18%.
With `CC(C)C(NC(=O)c1ccco1)C(=O)NCc1ccc(C(=O)O)cc1` (stereo unspecified) the Potency was 6.51 µM (active) and the cell number change was -31.6%.
In the case of `COc1ccc(OC)c(NC(=O)CCN2CCN(Cc3ccccc3)CC2)c1`, the “lipid storage change, negative = inhibition” value is reported as 16.5% (inactive) and the cell number change is reported as -0.977%.
In the case of `CCn1c(C)c(C)c2cc(C(=O)NCCN3CCOCC3)ccc21`, the “outcome” value is reported as “inactive” and the cell number change is reported as -16.2%.
With `Cc1ccc(C(NC(=O)C2CCCCC2)c2c(O)ccc3ccccc23)cc1` (stereo unspecified) the Potency was 13 µM (active) and the cell number change was -26.6%.
With `C#CCOC(=O)C[N+](C)(C)CC=C` the “lipid storage change, negative = inhibition” value was -14.8% (inactive) and the cell number change was 12.5%.
In the case of `COc1ccc(NC(=O)Nc2ccc(CC(=O)O)cc2)cc1`, the Potency is reported as 0.116 µM (active) and the cell number change is reported as -22.2%.
With `O=C(CCC(=O)c1ccccc1)NCCc1c[nH]c2ccccc12` the “lipid storage change, negative = inhibition” value was 3.97% (inactive) and the cell number change was -0.682%.
For `Cc1ccccc1N(CC(=O)NCc1ccco1)C(=O)CCC(=O)Nc1nccs1`, the “lipid storage change, negative = inhibition” value was 20.4% (inactive) and the cell number change was 7.88%.
For `O=C(CNC(=O)c1ccco1)Nc1ccncc1`, the “lipid storage change, negative = inhibition” value was 23% (inactive).
With `CCC(C(=O)NCc1ccc(F)cc1)N(Cc1ccco1)C(=O)c1snc(C(N)=O)c1N` (stereo unspecified) the “lipid storage change, negative = inhibition” value was 24.7% (inactive) and the cell number change was -6.14%.
In the case of `O=C(/C=C\c1ccc2c(c1)OCO2)CC1(O)C(=O)Nc2ccccc21` (stereo unspecified), the “lipid storage change, negative = inhibition” value is reported as 4.36% (inactive) and the cell number change is reported as 10.9%.
For `COc1ccc(OC)c(/C=C/C(=O)N2CCN(S(=O)(=O)c3cc(C)ccc3C)CC2)c1`, the “lipid storage change, negative = inhibition” value was 11.1% (inactive) and the cell number change was 6.55%.
With `COc1ccc(N2CCN(c3nc4ccccn4c(=O)c3C=O)CC2)cc1` the Potency was 4.61 µM (active) and the cell number change was 25.2%.
In the case of `CCCCN(C(=O)C1CCCC1)c1c(N)n(CCC)c(=O)[nH]c1=O`, the “outcome” value is reported as “inactive” and the cell number change is reported as 10.4%.
For `COc1ccc(S(=O)(=O)N(C)c2ccc(C(=O)N3CCOCC3)cc2)cc1OC`, the “outcome” value was “inactive”.
In the case of `COc1ccc(C(=O)Nc2nnc(SCC(=O)NCc3ccco3)s2)cc1OC`, the “lipid storage change, negative = inhibition” value is reported as -13.8% (inactive).
With `COc1ccccc1C(CNC(=O)c1cc(C)nc2ccccc12)N(C)C` (stereo unspecified) the “outcome” value was “inactive” and the cell number change was 9.21%.
With `O=C(N/N=C/c1sc(N2CCOCC2)nc1-c1ccccc1)c1cccc(S(=O)(=O)N2CCCC2)c1` the “lipid storage change, negative = inhibition” value was 27.6% (inactive) and the cell number change was 111%.
Potency means the concentration at half of the fitted maximal effect.
